# According to PubChem BioAssay (NCATS):
# Records with an inconclusive call do not appear. The source made the active and inactive calls. Calls follow the shape of the dose curve; as a rule, active = well fitted curve in the direction sought with a large enough effect; inconclusive = small, poorly fitted or top-dose-only effect, or another doubt; inactive = no such curve, though single readings can be large; an effect the other way counts as inactive or inconclusive.
# Test: Identifying Small Molecule Inhibitors of Pancreatic Cancer Stem Cells (SN12C, Spheroid) (AID 1259360); also: potency is read from the fitted curve at half-maximal effect;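 as to viability (% of control): 100% = DMSO-treated cells and 0% = wells without cells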
# Details: Potency: SN12C spheroid viability; series mostly up to 46.1 µM; viability (% of control): at the top concentration
# In short: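 After a 4 h attachment period, compounds were pinned into wells and cultures held 48 h under standard incubator conditions. Viability was then measured as CellTiter-Glo luminescence following 10 min at room temperature.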
Structure (SMILES),Potency,viability (% of control)
NC1(c2ccc(-c3nc4ccn5c(=O)[nH]nc5c4cc3-c3ccccc3)cc2)CCC1,23.5 µM (active),–
CNC(=O)c1cc(Oc2ccc(NC(=O)Nc3ccc(Cl)c(C(F)(F)F)c3)cc2)ccn1,18.7 µM (active),–
CCN(CC)CCn1c(=O)c(Cc2ccc(OC)cc2)nc2ccccc21,–,90.6% (inactive)
Cc1c(-c2ccc(O)cc2)n(Cc2ccc(OCCN3CCCCCC3)cc2)c2ccc(O)cc12,–,101% (inactive)
CC(C)C[C@H](NC(=O)[C@H](CCc1ccccc1)NC(=O)CN1CCOCC1)C(=O)N[C@@H](Cc1ccccc1)C(=O)N[C@@H](CC(C)C)C(=O)[C@@]1(C)CO1,0.0372 µM (active),–

# Test: Identifying Small Molecule Inhibitors of Pancreatic Cancer Stem Cells (A278, Adherent) (AID 1259361);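 also: viability read after 48 h compound exposure; nearly all actives have a fitted effect of over 35% in size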;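 as to viability (% of control): 100% = DMSO-treated cells and 0% = cell-free media-only wells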
# Details: series mostly up to 46.1 µM; viability (% of control): at the top concentration
# In short: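 Monolayer and spheroid cultures are compared. Spheroids form over 14 days in stem cell medium on hydrogel-coated low-attachment plates, then are exposed to compound for 48 h before CellTiter-Glo luminescence.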
Structure (SMILES),IC50 (viability decrease),viability (% of control)
CNC(=O)c1cc(Oc2ccc(NC(=O)Nc3ccc(Cl)c(C(F)(F)F)c3)cc2)ccn1,18.7 µM (active),–
CCN(CC)CCn1c(=O)c(Cc2ccc(OC)cc2)nc2ccccc21,–,100 (inactive)
COc1cc2c(Nc3ccc(Br)cc3F)ncnc2cc1OCC1CCN(C)CC1,18.7 µM (active),–
COc1cc([C@@H]2c3cc4c(cc3[C@H](O)[C@H]3COC(=O)[C@H]23)OCO4)cc(OC)c1OC,0.0148 µM (active),–
CC(C)C[C@H](NC(=O)[C@H](CCc1ccccc1)NC(=O)CN1CCOCC1)C(=O)N[C@@H](Cc1ccccc1)C(=O)N[C@@H](CC(C)C)C(=O)[C@@]1(C)CO1,0.0023 µM (active),–
